Laboratory results published in PubChem BioAssay (NCATS).
Results filed as inconclusive are left out. Activity calls are given as the source filed them. Calls come from the whole dose curve; as a rule, active = well fitted inhibition curve with a large enough effect; inconclusive = small, poorly fitted or top-dose-only effect; inactive = no such curve, though single readings can be large or run the other way.

Test: Primary qHTS for small molecule stabilizers of the endoplasmic reticulum resident proteome: Secreted ER Calcium Modulated Protein (SERCaMP) assay (AID 1508630)
Conditions: SH-SY5Y GLuc-SERCaMP (Gaussia luciferase released on ER calcium loss) secretion, thapsigargin, luminescence; series mostly up to 38.4 µM
How it was run: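 The SH-SY5Y reporter protocol was run at 3 concentrations up to 38.3 uM (primary) or 11 concentrations (follow-up): 16 h compound, 100 nM thapsigargin for 4 h, then extracellular luciferase luminescence.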
% is set by controls: 0 for no effect and ±100 for the full control effect.

Activity change, negative = inhibition, inactive:
CC[C@H](C)[C@H](NC(=O)[C@H](C)NC(=O)[C@H](CC(N)=O)NC(=O)[C@H](CCCCN)NC(=O)[C@H](Cc1ccccc1)NC(=O)[C@H](CC(C)C)NC(=O)[C@@H](NC(=O)[C@@H](NC(=O)[C@H](CC(C)C)NC(=O)[C@@H]1CCCN1C(=O)[C@@H](NC(=O)[C@H](CCC(N)=O)NC(=O)[C@H](CO)NC(=O)[C@H](CCCCN)NC(=O)[C@H](CCC(=O)O)NC(=O)[C@H](CO)NC(=O)[C@@H](NC(=O)[C@H](CCSC)NC(=O)[C@H](Cc1ccccc1)NC(=O)CNC(=O)CNC(=O)[C@@H](N)Cc1ccc(O)cc1)[C@@H](C)O)[C@@H](C)O)C(C)C)[C@@H](C)O)C(=O)N[C@H](C(=O)N[C@@H](CCCCN)C(=O)N[C@@H](CC(N)=O)C(=O)N[C@@H](C)C(=O)N[C@@H](Cc1ccc(O)cc1)C(=O)N[C@@H](CCCCN)C(=O)N[C@@H](CCCCN)C(=O)NCC(=O)N[C@@H](CCC(=O)O)C(=O)O)[C@@H](C)CC -16.9% [at 3.88 µM]
CCCCC/C=C\C/C=C\CCCCCCCC(N)=O -21% [at 3.88 µM]
CCCCCCCCCCCCCCCCOC[C@H](COP(=O)([O-])OCC[N+](C)(C)C)OC(=O)NC 5.26% [at 3.88 µM]
CCCCCCCCCCCCC(O)C(=O)O (configuration not stated) 56.7% [at 3.88 µM]
H-EQKQLQ-OH -18.8% [at 3.88 µM]
CCCCC/C=C\CC1OC1CCCCCCCC(=O)O (configuration not stated) -29.7% [at 0.478 µM]
CCCCCCCC/C=C\CCCCCCCC(=O)OC[C@@H](O)COP(=O)(O)O -10.9% [at 3.88 µM]
CCCCCCCCCC(=O)OCC(CO)OC(=O)CCCCCCCCC (configuration not stated) -13.4% [at 3.88 µM]
CCCCC/C=C\C/C=C\CCCCCCCC(=O)NCC(=O)O -10.8% [at 3.88 µM]
CCCCC/C=C\C/C=C\C/C=C\C/C=C\CCCC(=O)O[C@H](COCCCCCCCCCCCCCCCC)COP(=O)([O-])OCC[N+](C)(C)C -11.5% [at 3.88 µM]

Potency, inactive:
CC(N)COC(=O)C(CCCCN)NC(=O)Cc1c(-c2ccc3ccccc3c2)[nH]c2c1ccc1ccccc12 (configuration not stated)
COC(=O)[C@H]1C2CC3c4[nH]c5ccccc5c4CCN3CC2CC[C@@H]1O (some centres not stated)
C=C1Cc2c(Cl)cc3[nH]c4c5c3c2[C@@]2(O)[C@@H]1C[C@@H]2C(C)(C)O[C@H]5[C@@H]1CC[C@@]2(O)[C@@]35O[C@@H]3[C@@H](O)[C@@H](C(=O)O)O[C@H]5CC[C@]2(C)[C@@]41C
C=C1/C(=C\C=C2\CCCC3(C)C2CCC3C(C)/C=C/C(O)C2CC2)CC(O)CC1O (configuration not stated)
C[C@]12CC[C@@H](O)C[C@@H]1CC[C@@H]1[C@@H]2CC[C@]2(C)C=CC[C@@H]12
CC(N)(C(=O)O)c1ccc(P(=O)(O)O)cc1 (configuration not stated)
CC(N)CCCP(=O)(O)O (configuration not stated)
CSCC[C@H](NC(=O)[C@H](Cc1ccccc1)NC[C@@H](NC[C@@H](N)CS)C(C)C)C(=O)O
C/C(O)=C1\C(=O)[C@@H]2[C@H]3c4c[nH]c5cccc(c45)C[C@H]3C(C)(C)N2C1=O
CC(=O)N[C@@H](CSC/C=C(\C)CC/C=C(\C)CC/C=C(\C)CCC=C(C)C)C(=O)O
NCCCCCc1cnc[nH]1
CC(C)OC(=O)c1cn(Cc2c(F)cccc2F)c2sc(-c3ccc(NC(=O)C(C)C)cc3)c(CN(C)Cc3ccccc3)c2c1=O
N[C@@H](C(=O)O)[C@@H](CC(=O)O)c1ccc(Cl)cc1
Cc1ccccc1N1CCN(S(=O)(=O)CC23CCC(CC2NC(=O)C(N)CCS(C)(=O)=O)C3(C)C)CC1 (configuration not stated)
C[C@H](N)CCCP(=O)(O)O
N[C@@]1(C(=O)O)CO[C@H]2[C@H](C(=O)O)[C@H]21
CNC(=O)[C@H]1O[C@@H](n2cnc3c(N)ncnc32)[C@H](O)[C@@H]1O
O=C(NCCCCCCNC(=O)ON=C1CCCCC1)ON=C1CCCCC1
COC(=O)[C@@H](N)CSC/C=C(\C)CC/C=C(\C)CCC=C(C)C
O=C(O)[C@H]1CCCN1
CCCC(=O)NCCc1c(I)[nH]c2ccc(OC)cc12
CC(C)=CCN1CCC2(CCc3ccccc32)CC1
